The results in this text go back to PubChem BioAssay.

Records with an inconclusive call do not appear. Calls of active or inactive are those of the source. Rule as the data show it, unless noted: active = percent of DMSO control GFP below about 86%; inactive = the rest, inconclusive results apart.

The nature of assay [1]: yeast TOR pathway RPL19A-GFP modulators, primary screen, cell-based, S. cerevisiae, multiplex flow cytometry (AID 1862).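 Also: lower values mimic rapamycin by blocking the RPL19A rise seen in DMSO cells.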 Particulars: S. cerevisiae RPL19A-GFP strain, flow cytometry fluorescence, 3 h; at 10 µM; stronger effect = lower value. In general terms: Flow cytometry measures light scatter and fluorescence of single cells or particles in a stream.
Assay [2] is described as follows: modulators of MEP2-GFP levels in yeast, primary screen, S. cerevisiae, multiplex flow cytometry (AID 1867;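 active = GFP response, as percent of the DMSO control, above the screen-wide mean plus 3 SD, about 139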;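 also: median GFP channel fluorescence of barcode-gated MEP2-GFP cells measured by flow cytometry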). Particulars: S. cerevisiae MEP2-GFP strain, 3 h, at 10 µM, stronger effect = higher value, 100% means same as DMSO wells.
A short description of assay [3]: modulators of CIT2-GFP expression in yeast, primary screen, S. cerevisiae, GFP fusion, multiplex flow cytometry (AID 1870;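 active = percent response above a set limit, the screen-wide mean plus 3 SD, cut at about 130% in these data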;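 also: barcoded CIT2-GFP strain pooled with four other GFP strains with rapamycin as positive control; median GFP fluorescence per well over plate mean of DMSO wells so 100% = DMSO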). Conditions: 3 h, at 10 µM, stronger effect = higher value.
A short description of assay [4]: modulators of LAP4-GFP expression in yeast, primary screen, S. cerevisiae, multiplex flow cytometry (AID 1873;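 active = GFP signal, as percent of the solvent control, above the screen mean plus 3 SD, about 149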). Conditions: 3 h, at 10 µM, stronger effect = higher value.
Assay [5] in a line: modulators of AGP1-GFP expression in yeast TOR pathway, primary screen, cell-based, multiplex flow cytometry, S. cerevisiae (AID 1887;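 active = GFP signal above the screen-wide mean plus 3 SD, that is over about 124.5% of the solvent control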;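 also: AGP1-GFP fusion strain of S. cerevisiae within a five-strain barcoded multiplex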). Particulars: 3 h, at 10 µM, stronger effect = higher value.
Assay [6] in a line: inhibitors of CD8+ T cell-vesicle binding, pilot screen, LFA-1/ICAM-1 modulator project, MLPCN validation set, flow cytometry (AID 2523;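 active = response below a set limit, under 55% cells CD8-positive and vesicle-bound, and CD8 cells' 90th-percentile brightness under 279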;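 as to vesicle binding response: mean PE anti-B7-1 fluorescence of CD8+ cells relative to row control; 100% = QL9-loaded vesicles with DMSO vehicle in the same plate row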). Particulars: 2C mouse CD8+ T cells, at 7 µM, stronger effect = lower value; double positive events: measured here: CD8+/vesicle+ event percentage.
Assay [7] has as its target Integrin beta-1 (Homo sapiens) + Integrin alpha-4 (Homo sapiens) (UniProt P13612+P05556). Description: inhibition of HUTS-21 binding to VLA-4, pilot screen, VLA-4 allosteric modulator project, U937 cells, HUTS-21 mAb, flow cytometry, validation set (AID 2674;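 active = inhibition above 50%, about 3 SD of the validation set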;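 also: antibody binding induced by the VLA-4 ligand LDV present at three times its Kd; 0% = LDV ligand with antibody and no compound and 100% = antibody without LDV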). Conditions: HUTS-21 LIBS mAb binding, at 6.7 µM, stronger effect = higher value, binding induced by LDV ligand.
A short description of assay [8]: superoxide lowering in aged yeast cells, pilot screen, validation compound set (AID 2706;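 active = superoxide response below 65% of plate, a cut near 3 SD across the whole screen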;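 also: yeast exposed to compound for one week at 30 degrees C before staining; 100% = mean of all compound wells on the same plate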). Particulars: S. cerevisiae aging, superoxide DHE fluorescence; at 10 µM; stronger effect = lower value.
The target in assay [9] is Beta-adrenergic receptor kinase 1 (Homo sapiens) (UniProt P25098). Description: GRK2 binders displacing RNA aptamer, biochemical, validation, human GRK2, bead flow cytometry (AID 488806;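 active = aptamer binding inhibition above 30%, about 3 SD of noise from non-fluorescent compounds; inactive = inhibition at or below 30%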). Conditions: bead-bound GRK2, FAM-aptamer displacement, at 10 µM, stronger effect = higher value.
Assay [10] deals with Beta-2 adrenergic receptor (Homo sapiens) (UniProt P07550). Nature of the assay: beta2AR agonists driving receptor internalization, pilot screen, cell-based, FAP fluorogen, flow cytometry, validation set (AID 504459;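 active = percent response above 42, roughly 3 SD of non-fluorescent test compounds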;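 also: agonist-driven loss of surface beta2AR via internalization measured by FAP dye flow cytometry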). Conditions: Am2.2-beta2AR cells, FAP surface receptor flow cytometry; at 10 µM; stronger effect = higher value.
In assay [11] the target is AP-2 complex subunit beta (Homo sapiens) (UniProt P63010). Description: inhibitors of arrestin peptide binding to AP2, pilot screen, biochemical, validation set, GST-AP2 beads, flow cytometry (AID 504541;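 active = inhibition above 54%, about 3 SD of non-fluorescent compounds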;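 also: AP2 carries R879A mutation and is captured from E. coli lysate; bead-bound FITC arrestin peptide fluorescence measuring arrestin peptide binding to AP2; 0% = DMSO wells and 100% = excess unlabeled arrestin peptide control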). Conditions: FITC arrestin peptide, at 10 µM, stronger effect = higher value, AP2 beta2 appendage fragment, R879A mutant.
The nature of assay [12]: yeast V-ATPase proton transport modulators, S. cerevisiae, pHLuorin, HTS validation (AID 504600; in the data active = response above about 15%;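 also: plate controls were DMSO for no effect and reference compound for full effect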). Conditions: S. cerevisiae pHLuorin cytosolic pH, at 10 µM, stronger effect = higher value.
In assay [13] the test system is anti-desmoglein-3 scFv antibody binding to human DSG3. Description: inhibitors of anti-DSG3 scFv binding to DSG3, pilot screen, biochemical, validation compound set, bead-based, flow cytometry (AID 588368;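 active = binding below the plate cutoff, the plate median minus 3 SD, with a reading above zero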;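 also: signal is the median channel fluorescence of bead-bound GFP antibody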). Particulars: Protein G beads, DSG3-Fc, scFv-GFP binding, at 10 µM, stronger effect = lower value.
The nature of assay [14]: inhibitors of fungal efflux pumps CDR1, CDR2, MDR1, pilot screen, validation compound set, multiplex, phenotypic (AID 588506;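 active = efflux inhibition above 0.42, the validation set average plus 4 SD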;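 also: Nile Red retained in cells so higher fluorescence means more efflux inhibition; 0 = negative control wells and 1 = enniatin B 25 µM full block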). Conditions: S. cerevisiae pump-expressing triplex, Nile Red efflux flow cytometry; at 10 µM; stronger effect = higher value; the pumps come from Candida albicans.
Assay [15] deals with ATP-binding cassette sub-family B member 6 (Homo sapiens) (UniProt Q9NP58). Description: ABCB6 transporter inhibitors, pilot screen, K562-ABCB6 cells, flow cytometry, validation set (AID 588550;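 active = inhibition above the screen-wide mean plus 3 SD, about 51%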;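 also: 0% = DMSO wells and 100% = benzethonium chloride 70 µM positive control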). Particulars: K562-ABCB6 porphyrin accumulation, 1 h, at 10 µM, stronger effect = higher value.
Assay [16] can be described thus: promoters of myeloid differentiation in arrested cells, primary screen, cell-based, GFP/MAC1 double positive, flow cytometry, validation set (AID 588685;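 active = differentiation response of at least 50%, scaled between solvent and reference control, from cells with both markers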;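 also: compound exposure lasts four days before antibody staining and flow analysis; 0% = DMSO wells and 100% = 5 µM fulvestrant positive control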). Particulars: ER-HoxA9 marrow cells, stronger effect = higher value, normalized: vehicle 0, fulvestrant 100.

Integrin beta-1 (Homo sapiens) + Integrin alpha-4 (Homo sapiens), sequence (P05556 whole entry, looked up): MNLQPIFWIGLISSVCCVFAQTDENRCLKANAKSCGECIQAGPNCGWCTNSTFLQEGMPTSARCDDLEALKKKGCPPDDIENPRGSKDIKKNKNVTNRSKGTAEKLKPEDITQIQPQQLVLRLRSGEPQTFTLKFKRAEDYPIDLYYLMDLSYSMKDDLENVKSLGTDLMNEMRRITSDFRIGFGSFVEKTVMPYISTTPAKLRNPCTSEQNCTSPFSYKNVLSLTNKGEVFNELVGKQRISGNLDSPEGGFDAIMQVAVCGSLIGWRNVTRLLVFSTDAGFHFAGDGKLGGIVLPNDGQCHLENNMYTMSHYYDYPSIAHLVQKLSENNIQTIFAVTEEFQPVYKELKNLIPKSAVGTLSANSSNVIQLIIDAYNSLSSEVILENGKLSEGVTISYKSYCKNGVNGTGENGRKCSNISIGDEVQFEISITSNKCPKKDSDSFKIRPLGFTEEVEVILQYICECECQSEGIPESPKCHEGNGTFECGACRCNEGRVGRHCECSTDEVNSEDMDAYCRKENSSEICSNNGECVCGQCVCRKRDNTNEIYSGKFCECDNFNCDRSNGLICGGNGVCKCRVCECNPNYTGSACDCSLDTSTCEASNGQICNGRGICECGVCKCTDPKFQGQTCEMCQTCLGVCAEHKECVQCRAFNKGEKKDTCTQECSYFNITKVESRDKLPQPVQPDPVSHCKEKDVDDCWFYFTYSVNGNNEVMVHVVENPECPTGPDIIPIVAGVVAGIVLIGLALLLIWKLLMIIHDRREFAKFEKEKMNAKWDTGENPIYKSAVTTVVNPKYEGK
Integrin beta-1 (Homo sapiens) + Integrin alpha-4 (Homo sapiens), sequence (P13612 whole entry, looked up): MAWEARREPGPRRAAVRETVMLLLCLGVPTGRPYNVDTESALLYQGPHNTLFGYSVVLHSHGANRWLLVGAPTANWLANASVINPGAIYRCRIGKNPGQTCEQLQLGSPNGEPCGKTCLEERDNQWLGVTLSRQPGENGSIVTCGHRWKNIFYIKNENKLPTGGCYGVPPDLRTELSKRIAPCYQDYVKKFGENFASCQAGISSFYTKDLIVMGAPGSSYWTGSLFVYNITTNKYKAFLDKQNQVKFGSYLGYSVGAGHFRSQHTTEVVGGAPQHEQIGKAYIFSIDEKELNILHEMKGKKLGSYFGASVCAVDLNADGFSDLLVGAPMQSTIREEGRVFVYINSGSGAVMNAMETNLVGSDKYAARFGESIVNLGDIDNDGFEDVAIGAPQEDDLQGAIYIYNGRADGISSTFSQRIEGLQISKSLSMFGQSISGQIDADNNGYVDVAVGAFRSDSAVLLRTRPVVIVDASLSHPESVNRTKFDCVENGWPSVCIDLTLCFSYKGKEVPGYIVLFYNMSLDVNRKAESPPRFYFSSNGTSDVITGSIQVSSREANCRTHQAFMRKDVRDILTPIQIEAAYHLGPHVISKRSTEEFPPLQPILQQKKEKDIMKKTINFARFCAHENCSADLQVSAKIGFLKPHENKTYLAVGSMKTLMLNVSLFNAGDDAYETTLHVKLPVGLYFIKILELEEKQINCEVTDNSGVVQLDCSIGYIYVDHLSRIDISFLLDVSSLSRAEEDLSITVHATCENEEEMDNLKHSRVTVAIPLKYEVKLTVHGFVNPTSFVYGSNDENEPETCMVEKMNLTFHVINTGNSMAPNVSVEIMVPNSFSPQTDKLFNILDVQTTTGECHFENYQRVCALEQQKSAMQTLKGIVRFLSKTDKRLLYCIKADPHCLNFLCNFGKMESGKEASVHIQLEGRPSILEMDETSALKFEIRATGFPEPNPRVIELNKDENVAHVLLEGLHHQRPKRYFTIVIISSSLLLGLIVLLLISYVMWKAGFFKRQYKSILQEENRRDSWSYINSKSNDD
ATP-binding cassette sub-family B member 6 (Homo sapiens), sequence (Q9NP58 whole entry, looked up): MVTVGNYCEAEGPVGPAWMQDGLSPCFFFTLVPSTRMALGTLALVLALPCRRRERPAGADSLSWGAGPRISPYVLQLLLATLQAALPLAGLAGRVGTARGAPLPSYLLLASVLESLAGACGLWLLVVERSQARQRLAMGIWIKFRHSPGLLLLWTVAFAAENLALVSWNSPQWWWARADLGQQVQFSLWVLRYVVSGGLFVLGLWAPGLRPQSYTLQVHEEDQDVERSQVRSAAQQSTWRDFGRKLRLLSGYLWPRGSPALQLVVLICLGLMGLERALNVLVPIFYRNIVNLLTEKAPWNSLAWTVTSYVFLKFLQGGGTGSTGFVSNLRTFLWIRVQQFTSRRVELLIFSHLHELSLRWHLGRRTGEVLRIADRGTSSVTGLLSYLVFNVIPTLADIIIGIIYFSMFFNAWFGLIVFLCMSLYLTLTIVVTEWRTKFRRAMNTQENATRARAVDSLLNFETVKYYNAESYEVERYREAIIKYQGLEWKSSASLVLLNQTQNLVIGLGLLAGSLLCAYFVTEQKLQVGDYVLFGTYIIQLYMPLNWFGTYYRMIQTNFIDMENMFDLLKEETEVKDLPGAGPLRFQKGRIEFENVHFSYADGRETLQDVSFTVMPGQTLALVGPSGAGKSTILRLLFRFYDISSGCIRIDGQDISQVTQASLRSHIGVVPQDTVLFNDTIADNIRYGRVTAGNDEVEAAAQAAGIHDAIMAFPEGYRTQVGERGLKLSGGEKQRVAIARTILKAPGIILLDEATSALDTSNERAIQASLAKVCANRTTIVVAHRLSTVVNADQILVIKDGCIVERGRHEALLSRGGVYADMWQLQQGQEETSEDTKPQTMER
AP-2 complex subunit beta (Homo sapiens), sequence (P63010 whole entry, looked up, the tested form may be a part, one chain of several): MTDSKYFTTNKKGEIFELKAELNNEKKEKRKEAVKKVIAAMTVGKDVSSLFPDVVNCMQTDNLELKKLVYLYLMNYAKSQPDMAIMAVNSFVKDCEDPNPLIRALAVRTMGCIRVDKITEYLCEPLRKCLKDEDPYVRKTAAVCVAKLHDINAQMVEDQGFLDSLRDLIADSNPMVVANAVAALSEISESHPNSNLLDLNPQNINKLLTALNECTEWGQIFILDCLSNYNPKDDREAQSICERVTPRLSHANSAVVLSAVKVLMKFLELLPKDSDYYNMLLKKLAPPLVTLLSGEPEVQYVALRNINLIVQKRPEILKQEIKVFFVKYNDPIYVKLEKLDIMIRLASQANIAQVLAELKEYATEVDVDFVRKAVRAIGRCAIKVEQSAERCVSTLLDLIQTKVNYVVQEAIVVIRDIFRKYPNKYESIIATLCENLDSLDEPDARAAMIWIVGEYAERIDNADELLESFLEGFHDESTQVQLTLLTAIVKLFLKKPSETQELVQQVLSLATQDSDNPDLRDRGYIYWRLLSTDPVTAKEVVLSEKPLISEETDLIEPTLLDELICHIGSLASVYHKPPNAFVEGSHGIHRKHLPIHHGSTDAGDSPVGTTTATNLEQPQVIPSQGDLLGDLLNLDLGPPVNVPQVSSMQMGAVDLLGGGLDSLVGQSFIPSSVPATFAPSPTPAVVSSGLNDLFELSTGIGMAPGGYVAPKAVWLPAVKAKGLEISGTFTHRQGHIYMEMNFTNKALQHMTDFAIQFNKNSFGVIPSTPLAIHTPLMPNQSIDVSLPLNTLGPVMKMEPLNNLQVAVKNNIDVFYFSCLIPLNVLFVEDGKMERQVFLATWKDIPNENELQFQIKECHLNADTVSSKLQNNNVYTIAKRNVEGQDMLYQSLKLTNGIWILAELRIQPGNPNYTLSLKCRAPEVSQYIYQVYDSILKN
Beta-adrenergic receptor kinase 1 (Homo sapiens), sequence (P25098 whole entry, looked up): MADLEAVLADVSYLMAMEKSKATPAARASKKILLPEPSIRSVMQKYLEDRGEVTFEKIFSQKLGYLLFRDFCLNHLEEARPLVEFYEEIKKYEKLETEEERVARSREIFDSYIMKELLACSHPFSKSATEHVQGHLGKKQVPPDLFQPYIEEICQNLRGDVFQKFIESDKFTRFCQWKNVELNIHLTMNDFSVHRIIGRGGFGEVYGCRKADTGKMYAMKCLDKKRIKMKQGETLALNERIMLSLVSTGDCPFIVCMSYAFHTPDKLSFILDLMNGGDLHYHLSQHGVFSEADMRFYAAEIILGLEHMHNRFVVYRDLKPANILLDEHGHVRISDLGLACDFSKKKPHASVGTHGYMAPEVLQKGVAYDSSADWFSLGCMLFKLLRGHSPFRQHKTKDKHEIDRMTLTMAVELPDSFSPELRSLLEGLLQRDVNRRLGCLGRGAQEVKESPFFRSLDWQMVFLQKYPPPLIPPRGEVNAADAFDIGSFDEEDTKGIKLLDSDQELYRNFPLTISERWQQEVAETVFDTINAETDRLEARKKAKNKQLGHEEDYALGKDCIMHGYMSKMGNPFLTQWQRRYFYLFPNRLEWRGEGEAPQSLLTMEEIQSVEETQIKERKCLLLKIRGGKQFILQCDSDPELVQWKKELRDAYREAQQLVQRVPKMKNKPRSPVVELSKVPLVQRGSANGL
Beta-2 adrenergic receptor (Homo sapiens), sequence (P07550 whole entry, looked up): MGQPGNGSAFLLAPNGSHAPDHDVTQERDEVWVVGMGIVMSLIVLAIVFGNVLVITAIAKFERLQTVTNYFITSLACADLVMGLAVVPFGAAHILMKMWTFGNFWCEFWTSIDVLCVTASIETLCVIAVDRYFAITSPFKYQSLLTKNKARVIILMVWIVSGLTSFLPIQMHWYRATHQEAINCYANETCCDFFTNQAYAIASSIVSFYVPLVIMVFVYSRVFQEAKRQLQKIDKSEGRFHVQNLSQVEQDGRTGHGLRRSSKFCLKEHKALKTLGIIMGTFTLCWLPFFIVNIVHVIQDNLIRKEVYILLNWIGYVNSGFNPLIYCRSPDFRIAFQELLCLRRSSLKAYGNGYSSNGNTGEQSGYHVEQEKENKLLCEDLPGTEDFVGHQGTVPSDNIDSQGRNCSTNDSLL

In the case of `CC(=O)N1CCN(c2ccc(OC[C@H]3CO[C@](Cn4ccnc4)(c4ccc(Cl)cc4Cl)O3)cc2)CC1`, in assay [1], the percent of DMSO control GFP was 105% (inactive). Also, the GFP response vs DMSO in assay [2] is 108% (inactive); in [4] it was 109% (inactive). The percent response of DMSO control in assay [3] is 111% (inactive). Moreover, the GFP response, % of DMSO in assay [5] is 111% (inactive). In addition, the double positive events in assay [6] came out at 63.3%. In addition, the vesicle binding response in assay [6] was 188% (inactive). In addition, the results for the inhibition in [7], in assay [11] and in assay [15] were 4.27% (inactive), 6.3% (inactive) and -9% (inactive), respectively. Besides, the superoxide response (% of plate) in assay [8] was 100% (inactive). Also, in assay [9], the aptamer binding inhibition is -2% (inactive). Further, the response in [10] is 0.01% (inactive); in [12], -2.33% (inactive). The binding (% of control) in [13] was 98.1% (inactive). In assay [14], the efflux inhibition (fraction of control) was 0.59 (active). In addition, in assay [16], the differentiation response is -10.4% (inactive).
On to `NC(N)=NC(N)=Nc1ccc2ccccc2c1`, for which the percent of DMSO control GFP in assay [1] was 102% (inactive). In addition, the figures for the GFP response vs DMSO in assay [2] and in [4] were 97.4% (inactive) and 85.4% (inactive), respectively. The percent response of DMSO control in [3] was 104% (inactive). For the same molecule, the GFP response, % of DMSO in assay [5] was 95.8% (inactive). Further, in assay [6], the double positive events was 58.7%. The vesicle binding response in assay [6] was 183% (inactive). In addition, the inhibition is 3.67% (inactive) in assay [7], 16% (inactive) in assay [11] and -3% (inactive) in [15]. The superoxide response (% of plate) in assay [8] was 106% (inactive). For the same molecule, the aptamer binding inhibition in assay [9] is 1% (inactive). The response in [10] is 18% (inactive); in assay [12] it was -3.32% (inactive). Moreover, the binding (% of control) in [13] was 97.8% (inactive). For the same molecule, in [14], the efflux inhibition (fraction of control) is -0.21 (inactive). The differentiation response in assay [16] was -0.8% (inactive).
On to `COc1cccc(CC(=O)NCC2COc3ccccc3O2)c1OC` (centres undefined), for which the percent of DMSO control GFP in assay [1] is 103% (inactive). For the same molecule, the GFP response vs DMSO in assay [2] was 105% (inactive); in [4], 102% (inactive). Besides, the percent response of DMSO control in assay [3] was 101% (inactive). Moreover, the GFP response, % of DMSO in assay [5] is 106% (inactive). The double positive events in [6] worked out at 60.9%. For the same molecule, the vesicle binding response in assay [6] is 230% (inactive). In addition, the inhibition was 6.95% (inactive) in assay [7], -3.19% (inactive) in assay [11] and 63% (active) in assay [15]. In addition, the superoxide response (% of plate) in assay [8] was 92.8% (inactive). Besides, the aptamer binding inhibition in assay [9] was 2% (inactive). Further, the response is 3.04% (inactive) in assay [10] and -3.58% (inactive) in assay [12]. The binding (% of control) in assay [13] was 103% (inactive). Besides, the efflux inhibition (fraction of control) in assay [14] is -0.1 (inactive). In [16], the differentiation response is -6.03% (inactive).
Consider `CCN(CC)c1ccc(C2=NNC(=O)CC2C)cc1[N+](=O)[O-]` (centres undefined), for which, in [1], the percent of DMSO control GFP was 97.4% (inactive). Further, the GFP response vs DMSO is 102% (inactive) in [2] and 119% (inactive) in assay [4]. In assay [3], the percent response of DMSO control is 95.8% (inactive). Further, the GFP response, % of DMSO in [5] was 105% (inactive). The molecule further had a double positive events in [6] of 60.7%. The vesicle binding response in assay [6] is 189% (inactive). Further, the inhibition in assay [7] was -15.4% (inactive); in assay [11], -4.02% (inactive); in [15], -22% (inactive). Further, the superoxide response (% of plate) in assay [8] was 110% (inactive). Moreover, the aptamer binding inhibition in [9] is 3% (inactive). For the same molecule, the response was 0.9% (inactive) in [10] and -0.46% (inactive) in assay [12]. For the same molecule, the binding (% of control) in assay [13] is 98.9% (inactive). Also, in assay [14], the efflux inhibition (fraction of control) was -0.21 (inactive). Besides, in [16], the differentiation response was -4% (inactive).
Take `CCc1cc2c(=O)c(-c3nc(C)cs3)coc2cc1OC(C)C(=O)NCCO` (centres undefined): the percent of DMSO control GFP in [1] is 90.2% (inactive). Also, the GFP response vs DMSO is 129% (inactive) in assay [2] and 86.4% (inactive) in [4]. Moreover, in [3], the percent response of DMSO control was 107% (inactive). For the same molecule, the GFP response, % of DMSO in assay [5] was 92.4% (inactive). Moreover, in assay [6], the double positive events came to 62.3%. For the same molecule, in assay [6], the vesicle binding response was 143% (inactive). Also, the inhibition in assay [7] was 9.37% (inactive); in assay [11], -0.76% (inactive); in [15], 10% (inactive). Besides, in [8], the superoxide response (% of plate) was 95.6% (inactive). The aptamer binding inhibition in [9] is 3% (inactive). Also, the results for the response in assay [10] and in assay [12] were 8.19% (inactive) and -0.12% (inactive), respectively. Further, in [13], the binding (% of control) was 101% (inactive). The efflux inhibition (fraction of control) in assay [14] is -0.2 (inactive). For the same molecule, the differentiation response in assay [16] was -4.09% (inactive).
Take `NC[C@H]1O[C@H](O[C@H]2[C@H](O)[C@@H](O[C@H]3O[C@H](CO)[C@@H](O)[C@H](N)[C@H]3O)[C@H](N)C[C@@H]2N)[C@H](N)C[C@@H]1O`: the percent of DMSO control GFP in [1] is 101% (inactive). Besides, the GFP response vs DMSO in assay [2] is 102% (inactive); in assay [4], 109% (inactive). The percent response of DMSO control in assay [3] is 95.1% (inactive). Further, the GFP response, % of DMSO in [5] is 110% (inactive). This molecule also registered a double positive events in [6] of 63.2%. Besides, in assay [6], the vesicle binding response was 273% (inactive). In addition, the inhibition in assay [7] was 12.5% (inactive); in assay [11], -4.09% (inactive); in assay [15] it was 2% (inactive). For the same molecule, the superoxide response (% of plate) in assay [8] was 110% (inactive). The aptamer binding inhibition in [9] was 3% (inactive). Moreover, the values for the response in assay [10] and in assay [12] were -5.14% (inactive) and -21.1% (inactive), respectively. Further, the binding (% of control) in assay [13] was 109% (inactive). Moreover, the efflux inhibition (fraction of control) in [14] was 0.04 (inactive). Further, in [16], the differentiation response is -7.94% (inactive).
Consider `C/C=C/c1ccc(OCCCCN2CC(C)CC(C)C2)c(OC)c1` (centres undefined), for which the percent of DMSO control GFP in [1] was 102% (inactive). The GFP response vs DMSO is 107% (inactive) in assay [2] and 96.6% (inactive) in assay [4]. For the same molecule, the percent response of DMSO control in [3] is 106% (inactive). In addition, the GFP response, % of DMSO in assay [5] was 97.2% (inactive). The molecule also yielded a double positive events in [6] of 58.6%. Moreover, in assay [6], the vesicle binding response was 52.4% (inactive). For the same molecule, the inhibition in assay [7] is 8.88% (inactive); in assay [11], 39.6% (inactive); in [15], -10% (inactive). The superoxide response (% of plate) in assay [8] was 104% (inactive). In [9], the aptamer binding inhibition was -1% (inactive). For the same molecule, the response in [10] was -1.02% (inactive); in [12], -3.37% (inactive). In addition, the binding (% of control) in assay [13] was 99.7% (inactive). Besides, the efflux inhibition (fraction of control) in assay [14] was 0.02 (inactive). Also, the differentiation response in assay [16] was -1.71% (inactive).

By inhibition is commonly meant the change of the read-out against control, counted positive when it falls.
